Bioassay records deposited in PubChem BioAssay by National Center for Advancing Translational Sciences (NCATS).
Rows were chosen to be rich in hits. Some 3.7% of all compounds tested hit in one or more screens of this group.
HepG2 tox: counter-screen for TGF-b inhibitors: cytotoxicity in HepG2 cells | Potency, µM (highest dose often 46.1 µM), for the others: at the highest dose activity change, negative = cytotoxicity, usual class: cytotoxic | HepG2 CAGA-GFP viability, ATP luminescence, 18 h | 0.76% of 410,000 active
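CellTiter-Glo luminescence gave cytotoxicity after 18 hours at 37 degrees C. The cells were HepG2 CAGA-GFP in 1% FBS DMEM, stimulated with 500 pg/mL TGF-beta after compound addition. %Activity was normalised to no-cell wells (complete cell-killing) and DMSO (no toxicity), and curves were fitted and classified.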
GLP1R ag: activates the human GLP-1 receptor. Potency, µM (doses to about 45.6 µM), without a hit: at the highest dose activation, most hits filed as activators. 0.007% of 380,000 active. AID 624172. P43220. HEK293 GLP-1R CRE-luciferase, luminescence, 4-6 h; cells express a hypersensitive GLP-1R form; also: % of control where 0% means no effect
Target sequence (P43220 whole entry, looked up): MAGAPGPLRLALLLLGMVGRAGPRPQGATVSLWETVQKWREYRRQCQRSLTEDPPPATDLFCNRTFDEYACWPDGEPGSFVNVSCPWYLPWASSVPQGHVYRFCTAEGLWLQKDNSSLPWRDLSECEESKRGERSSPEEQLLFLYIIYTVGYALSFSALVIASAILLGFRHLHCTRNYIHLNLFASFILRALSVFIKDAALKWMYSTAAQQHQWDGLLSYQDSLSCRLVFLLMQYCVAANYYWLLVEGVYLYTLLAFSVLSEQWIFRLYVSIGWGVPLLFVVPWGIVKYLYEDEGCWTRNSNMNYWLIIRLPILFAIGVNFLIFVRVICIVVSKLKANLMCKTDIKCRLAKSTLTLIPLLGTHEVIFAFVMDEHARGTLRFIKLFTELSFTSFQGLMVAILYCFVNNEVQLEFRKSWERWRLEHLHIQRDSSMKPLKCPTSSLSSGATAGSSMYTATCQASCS
TGFb SMAD3 inh: TGF-b pathway inhibition | HepG2 CAGA-GFP TGF-b/SMAD3 reporter, GFP fluorescence, 18 h; TGF-beta stimulated, 500 pg/mL final | Potency, µM (top dose mostly 46.1 µM), for the others: at the highest dose activity, negative = inhibition, most hits filed as inhibitors | 1.2% of 410,000 active; also: % is scaled to controls: 0 for no effect and ±100 for the full control effect; nearly all actives have a fitted effect of over 65% in size
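Smad-responsive CAGA-GFP expression was quantified in HEPG2 cells exposed to compounds and 500 pg/mL final TGF-beta for 18 h at 37 degrees C; unstimulated wells defined full inhibition.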
ATXN viability: reduces viability in counter-screen for ATXN expression inhibitors; Potency, µM (titrated, usually from 56.7 µM), hits mostly cytotoxic; 0.49% of 400,000 active; S2 cells (HEK-293 line with an ATXN2-luciferase reporter) viability, CellTiter-Fluor protease fluorescence, 24 h; also: nearly all actives have a fitted effect of over 40% in size
ATXN2 expr inh: reduces ATXN2 reporter expression in HEK-293 cells; HEK-293 ATXN2-luciferase reporter, luminescence, 24 h; 0.72% of 360,000 active; Potency, µM (top dose mostly 57 µM), for inactives: at the highest dose activity change, negative = inhibition, actives largely listed as inhibitors; AID 1745845; also: % is scaled to controls: 0 for no effect and ±100 for the full control effect; nearly all actives have a fitted effect of over 55% in size
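ATXN2-luciferase reporter cells (luciferase flanked by upstream and downstream ATXN2 gene portions) were treated 24 h at 37 °C with compounds at up to 57 uM. SteadyGlo luminescence gave expression; GF-AFC fluorescence gave viability.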
GLP1R inv ag: inverse agonists of human GLP-1 receptor | P43220 | HEK293 GLP-1R CRE-luciferase, luminescence, 24 h; GLP-1R form is constitutively active | Potency, µM (doses to about 38.3 µM), for inactives: at the top dose activity change, negative = inhibition, hits mostly inhibitors | 1.6% of 410,000 active; also: % is scaled to controls: 0 for no effect and ±100 for the full control effect; nearly all actives have a fitted effect of over 55% in size
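Luminescence readout: a drop in cAMP-driven luciferase signal flags inverse agonism at a constitutively active GLP-1R stably expressed in HEK293. Compound exposure lasted 24 hr at 37 deg C, 5% CO2.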
Active calls of the source: *. Calls follow the shape of the dose curve; as a rule, active = well fitted curve in the direction sought with a large enough effect; inconclusive = small, poorly fitted or top-dose-only effect, or another doubt; inactive = no such curve, though single readings can be large; an effect the other way counts as inactive or inconclusive. Potency is read from the fitted curve at half-maximal effect.

What do the screens show for `COc1ccc(Cl)cc1N1C(=O)[C@@H]2C[C@H]1CN2Cc1nc2ccccc2nc1C`?
ATXN viability: inactive

Results for O=C(N/N=C/c1c(F)cccc1Cl)C1CC1 ?
HepG2 tox: -7.8%; GLP1R ag: 5.6%; TGFb SMAD3 inh: -7.1%; ATXN viability: inactive; ATXN2 expr inh: 0.7%; GLP1R inv ag: 11.0%

What do the screens show for `CC(C)OP(=O)(OC(C)C)/C(C=O)=N\Nc1ccc([N+](=O)[O-])cc1`?
HepG2 tox: -81.4%; GLP1R ag: -2.5%; TGFb SMAD3 inh: inconclusive; ATXN viability: 28.2µM*; GLP1R inv ag: inconclusive

How did Cc1ccc(/C=C2\CCOC2=O)cc1 do in these assays?
HepG2 tox: 3.0%; GLP1R ag: 8.5%; TGFb SMAD3 inh: -3.4%; ATXN viability: inactive; ATXN2 expr inh: 17.3%; GLP1R inv ag: 4.4%

What do the screens show for `Cc1nnc(N2CCCC(C(=O)NCCc3ccccc3)C2)c2nn(-c3ccccc3)c(C)c12` (stereo not drawn)?
HepG2 tox: -33.9%; TGFb SMAD3 inh: -27.9%; ATXN viability: 12.6µM*; ATXN2 expr inh: -24.6%; GLP1R inv ag: 10.4%

How did O=C(O)C[C@H](O)C[C@H](O)C=Cc1c(C2CC2)nc2ccccc2c1-c1ccc(F)cc1 do in these assays?
ATXN2 expr inh: 33.1%

Results for COc1ccc(C2CC(c3ccccc3)Oc3cc(OC)c(OC)c(OC)c32)cc1 (stereo not drawn) ?
HepG2 tox: -33.8%; TGFb SMAD3 inh: 4.3%

How did COc1ccc(CCNC(=O)c2nc(SCc3ccc(C)cc3)ncc2Cl)cc1OC do in these assays?
HepG2 tox: -44.8%; TGFb SMAD3 inh: inconclusive; GLP1R inv ag: -9.1%

What do the screens show for `O=C(CSc1nnc2c(Cl)cc(C(F)(F)F)cn12)NCc1ccc(F)cc1`?
HepG2 tox: -0.4%; GLP1R ag: -14.0%; TGFb SMAD3 inh: 2.5%; ATXN viability: inactive; ATXN2 expr inh: 1.0%; GLP1R inv ag: 15.6%

Results for Cc1ccc(NS(=O)(=O)c2ccc(NC(=O)C(C)Sc3ccc(Cl)cc3)cc2)c(C)c1 (stereo not drawn) ?
HepG2 tox: -77.5%; GLP1R ag: 1.8%; TGFb SMAD3 inh: inconclusive; ATXN viability: inactive; ATXN2 expr inh: inconclusive; GLP1R inv ag: 10µM*

How did CN1C(=O)CC(C)(c2ccccc2)C1=O (stereo not drawn) do in these assays?
GLP1R ag: 0.5%; ATXN viability: inactive; ATXN2 expr inh: 5.9%

What do the screens show for `O=C(CSc1nnc2c(Cl)cc(C(F)(F)F)cn12)N(Cc1ccccc1)Cc1ccccc1`?
HepG2 tox: 11.2µM*; GLP1R ag: 8.7%; TGFb SMAD3 inh: 2.7%; ATXN viability: inactive; ATXN2 expr inh: -8.3%; GLP1R inv ag: inconclusive

How did COc1cc(-c2nc3ccc(C)cn3c2NCc2ccccc2)ccc1-c1cccc(Cl)c1 do in these assays?
HepG2 tox: -29.4%; GLP1R ag: 5.4%; TGFb SMAD3 inh: inconclusive; ATXN viability: inactive; ATXN2 expr inh: -13.4%; GLP1R inv ag: 8.91µM*

How did COc1ccc(NC(=O)CC2C(=O)N(Cc3ccco3)C(=S)N2C(C)C)cc1 (stereo not drawn) do in these assays?
HepG2 tox: 7.2%; GLP1R ag: -2.7%; TGFb SMAD3 inh: 1.1%; ATXN viability: inactive; ATXN2 expr inh: -9.0%; GLP1R inv ag: 10µM*

What do the screens show for `COCCN1CCN(C(=O)c2cnn(-c3ncc4c(n3)-c3ccc(OC)cc3CC4)c2C2CC2)CC1`?
ATXN viability: inactive
